Compound activity from PubChem.
An excerpt weighted towards active compounds, which were near 5.7% of everything screened.
HepG2 viability – qHTS for Inhibitors of TGF-b: Cytotox Counterscreen | HepG2 CAGA-GFP viability, ATP luminescence, 18 h | Potency, µM (titrated, usually from 46.1 µM), for inactives: at the top dose activity change, negative = cytotoxicity, hits mostly cytotoxic | 410,000 tested, 0.76% active | AID 588856, 2011; note: potency is the fitted concentration of half-maximal effect
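CellTiter-Glo luminescence gave cytotoxicity after 18 hours at 37 degrees C. The cells were HepG2 CAGA-GFP in 1% FBS DMEM, stimulated with 500 pg/mL TGF-beta after compound addition. %Activity was normalised to no-cell wells (complete cell-killing) and DMSO (no toxicity), and curves were fitted and classified.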
TGFb SMAD3 inh – qHTS for Inhibitors of TGF-b | HepG2 CAGA-GFP TGF-b/SMAD3 reporter, GFP fluorescence, 18 h; TGF-beta stimulated, 500 pg/mL final | Potency, µM (series often up to 46.1 µM), inactives show at the top dose activity, negative = inhibition, actives largely listed as inhibitors | 410,000 tested, 1.2% active | AID 588855, 2011; note: potency is the fitted concentration of half-maximal effect; % is set by controls: 0 for no effect and ±100 for the full control effect; nearly all actives have a fitted effect of over 65% in size
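Read-out: total well GFP (ex488/em500-530) summed from mean per-cell fluorescence. Cells: HEPG2 CAGA-GFP, 1% FBS DMEM, 18 h at 37 degrees C with 500 pg/mL final TGF-beta. Unstimulated wells served as the full-inhibition control; stimulated DMSO wells = 0%.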
IL-1B inflam inh – qHTS for Inhibitors of Inflammasome Signaling: IL-1-beta AlphaLISA Primary Screen; THP-1 LPS/ATP IL-1B secretion, AlphaLISA, 16 h; stronger effect = lower value; activity change, % at 57.5 µM; 360,000 tested, 4.7% active; in the data active = activity change below about -50%; inconclusive = mostly about -30% to -49%; note: % is set by controls: 0 for no effect and ±100 for the full control effect
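Secreted IL-1B measured by AlphaLISA bead assay after 16 h compound exposure of THP-1 cells; compounds (final up to 57.5 uM) added 1 h before LPS (250 ng/mL) and ATP (1.25 mM) stimulation; lower signal means less secretion.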
ATXN2 expr inh – Primary qHTS for Inhibitors of ATXN expression; AID 1745845, 2022; Potency, µM (top dose mostly 57 µM), inactives show at the top dose activity change, negative = inhibition, most hits filed as inhibitors; HEK-293 ATXN2-luciferase reporter, luminescence, 24 h; 360,000 tested, 0.72% active; note: potency is the fitted concentration of half-maximal effect; % is set by controls: 0 for no effect and ±100 for the full control effect; nearly all actives have a fitted effect of over 55% in size
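ATXN2-luciferase reporter cells (luciferase flanked by upstream and downstream ATXN2 gene portions) were treated 24 h at 37 °C with compounds at up to 57 uM. SteadyGlo luminescence gave expression; GF-AFC fluorescence gave viability.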
S2 tox – Viability Counterscreen for Primary qHTS for Inhibitors of ATXN expression; S2 cells (HEK-293 line with an ATXN2-luciferase reporter) viability, CellTiter-Fluor protease fluorescence, 24 h; Potency, µM (doses to about 56.7 µM), actives largely listed as cytotoxic; 400,000 tested, 0.49% active; AID 651635, 2014; note: potency is the fitted concentration of half-maximal effect; nearly all actives have a fitted effect of over 40% in size
* hit, by the source's call; i = inactive; ? = inconclusive; / = no result shown; [ ] = dose if it differs, or a comment. Unless noted, calls come from the whole dose curve; as a rule, active = well fitted curve in the direction sought with a large enough effect; inconclusive = small, poorly fitted or top-dose-only effect, or another doubt; inactive = no such curve, though single readings can be large; an effect the other way counts as inactive or inconclusive.

SMILES	HepG2 viability	TGFb SMAD3 inh	IL-1B inflam inh	ATXN2 expr inh	S2 tox
CCC(C)c1c(O)nc(SCC(=O)N2CCCCCC2)[nH]c1=O (stereo unspecified)	-15%	-21%	-51*	19%	i
O=S(=O)(c1ccc(Br)cc1)c1nc(-c2ccccc2)oc1NCCN1CCOCC1	-10%	-3%	-61*	-8%	i
O=C(O)C1CC(c2cccc(Br)c2)=NO1 (stereo unspecified)	4%	7%	12	-3%	i
Cc1ccc(NC(=O)CSCc2cc(=O)c3ccccc3[nH]2)c(C)c1	-18%	?	/	1%	i
COC(=O)[C@@H]1C[C@]2(OC(=O)c3ccccc3)C=CC(=O)C[C@@H]2N1C(=O)OCc1ccccc1	-68%	?	-107*	14µM*	/
CCOc1ccc(-c2ccc(SCC(=O)Nc3nnc(CC)s3)nn2)cc1	9%	4%	4	9%	i
Cc1ccccc1C(OCCN(C(C)C)C(C)C)c1ccccc1 (stereo unspecified)	-16%	4%	-53*	-15%	i
CCCN1CCN(CCCNC(=S)Nc2ccc3nc(N4CCN(CC)CC4)cc(C)c3c2)CC1	-26%	-3%	-13	/	i
CCOC(=O)c1cc(-c2ccccc2)nc2nc(N3CCCCC3)sc12	0%	12%	15	65%	/
CC(C)=CNNC(=O)c1ccc(O)cc1	-4%	-4%	/	/	/
CC(C)(C)c1ccc(Oc2ccc(NC(=O)c3cccs3)cn2)cc1	-48%	?	-80*	-21%	?
Cc1ccc(C(=O)Nc2nc3ccccc3c(=O)s2)cc1	-40%	?	-94*	1%	i
CC(C)c1ccc(/C=C/C(=O)Nc2ccc(CN3CCOCC3)cc2)cc1	-8%	-8%	-94*	?	?
CCOc1ccc(OCc2cccc(C(=O)N3CCCC3)c2)cc1	1%	-14%	?	7.9µM*	i
O=c1cc(-c2ccccc2)cc(-c2ccccc2)n1O	-8%	?	120	14µM*	16µM*
COc1ccc(NC(=O)C(NC(=O)C2CCC(C)CC2)C(C)C)cc1 (stereo unspecified)	-26%	-5%	/	9%	i
CCc1nc(C)cn1S(=O)(=O)c1ccc(Cl)c(Cl)c1OC	-13%	?	/	/	/
Cc1cc(NCCOCCO)n2ncc(-c3ccc(Cl)cc3)c2n1	-34%	0%	-4	33%	?
CS(=O)(=O)N(Cc1ccccc1)c1ccc(C(=O)Nc2cccc(Cl)c2)cc1	11µM*	16µM*	/	0%	/
O=C(OCn1ncc(Cl)c(Cl)c1=O)c1ccccc1Cl	-93%	-15%	-97*	?	/
CCOC(=O)c1c(-c2ccc(C)o2)csc1NC(=O)CN1CCCCC1	8%	?	?	8%	i
Cn1nc(C(C)(C)C)cc1C(=O)O	7%	3%	3	/	i
CCOC(=O)C1=C(C)c2ccccc2N(C(=O)OC)C1(C)C(=O)OCC (stereo unspecified)	-78%	13µM*	-6	?	/
Cc1ccc(NC(=O)NCC2CC2(Cl)Cl)cc1 (stereo unspecified)	-2%	-11%	-2	52%	i
O=C(COC(=O)c1ccc(Cl)cc1)NCC1CCCCC1	-8%	16%	4	-20%	i
SMILES	HepG2 viability	TGFb SMAD3 inh	IL-1B inflam inh	ATXN2 expr inh	S2 tox
Cc1c(C(=O)O)oc2ccc(S(=O)(=O)N3CCCC3)cc12	1%	0%	25	/	i
COc1ccc(C(=O)Nc2ccc(Cl)c(S(=O)(=O)N3CCOCC3)c2)cc1	-3%	-11%	-75*	?	?
CC(C)C(=O)Oc1ccc(CO)cc1[C@H](CCN(C(C)C)C(C)C)c1ccccc1	/	/	/	-17%	/
Oc1[nH]c(N=C2N=c3ccccc3=N2)c2ccccc12	-33%	?	-98*	27%	/
CC(OC(=O)c1cnc(Cl)c(Cl)c1)C(=O)NCc1ccccc1 (stereo unspecified)	-5%	-8%	-87*	-10%	?
CC(CN1CCOCC1)OC(=O)c1ccc(Br)cc1 (stereo unspecified)	-60%	?	31	-7%	?
Cc1onc(-c2c(F)cccc2Cl)c1C(=O)OCC(=O)c1c[nH]c2ccccc12	-11%	?	-52*	0%	i
C[C@@H]1CN([C@H](C)CO)C(=O)c2c(c3ccccc3n2C)-c2ccccc2CO[C@H]1CN(C)Cc1cccc(C(=O)O)c1	4%	-1%	-13	11%	i
O=C(NCC1CCC2(CCN(Cc3c[nH]c4ccccc34)CC2)O1)C1CCOCC1 (stereo unspecified)	/	/	/	/	i
COc1ccc(CCN(C)C(=O)Cc2ccc(-c3ccccc3)cc2)cc1OC	-6%	-1%	-55*	?	i
C=CCn1c(SCC(=O)N2CC(=O)Nc3ccccc32)nc2scc(-c3ccccc3)c2c1=O	26%	?	-52*	-8%	i
CN(C(=O)COC(=O)/C=C/c1ccc2ccccc2n1)C1CCS(=O)(=O)C1 (stereo unspecified)	-30%	?	-106*	?	/
O=C(c1sc2ccccc2c1Cl)N(Cc1cccs1)C1CCS(=O)(=O)C1 (stereo unspecified)	-15%	?	-7	3%	i
CC(C)(C)c1cnnn1-c1ccc(C(=O)CCl)cc1	-16%	6%	-106*	-30%	?
CCOC(=O)c1ccc(NC(=O)CSc2cc(-c3ccccc3)nc(C)n2)cc1	-26%	-21%	/	/	/
N#Cc1nc(-c2ccccc2Cl)oc1N1CCCCC1	-15%	-19%	-51*	41%	i
O=[N+]([O-])c1cccc2[nH]cnc12	-36%	-20%	/	/	/
O=C1CCC[C@@H]2C[C@@]3(C[C@@H]4CCN1[C@H]24)Nc1cc(Cl)ccc1NC3=NC1CCCCC1	0%	?	23	10%	i
O=C(Nc1cccc([N+](=O)[O-])c1)Nc1cccc([N+](=O)[O-])c1	-27%	-29%	-57*	0%	i
C=CCC[C@@H](Cc1ccc(F)cc1)C(=O)OC[C@H](Cc1c[nH]c2ccccc12)NC(=O)[C@@H](CC=C)CC(=O)N[C@H](CO)Cc1ccccc1	13µM*	?	-8	-18%	?
CCOC(=O)c1c(NC(=O)/C=C\C(=O)O)sc(C)c1-c1ccccc1	5%	25%	-99*	?	i
